Measured values: PubChem BioAssay (NCI)
This is part of a sample that, as a whole, favours compounds with a hit. Of some 79,000 tested, about 15% had one in any assay. Values without a mark were called inactive. Active and inactive are the calls of the source. Rule as the data show it: active = growth inhibition above about 70%; inactive = the rest.

Assays:
[1] = NCI Yeast Anticancer Drug Screen. Data for the rad52 strain (AID 147);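 also: 0% = growth of vehicle-treated control cultures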; settings: S. cerevisiae rad52 mutant growth inhibition, stronger effect = higher value
Method in brief: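 DNA repair-defective yeast; compound exposure; growth scored against vehicle controls.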

[2] = NCI Yeast Anticancer Drug Screen. Data for the wt1 strain (AID 149);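 also: 0% = growth of vehicle-treated wt1 cultures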; settings: S. cerevisiae wt1 strain (SPY 50644) growth inhibition, stronger effect = higher value
Method in brief: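 Using yeast strain wt1, compound-induced growth inhibition was determined against vehicle-treated cultures.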

[3] = NCI Yeast Anticancer Drug Screen. Data for the rad50EPP+ strain (AID 151);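 also: 0% = growth of vehicle-treated control cultures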; settings: S. cerevisiae rad50 mutant strain, stronger effect = higher value
Method in brief: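 rad50EPP+ yeast treated with test compounds. Readout: growth vs vehicle control.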

[4] = NCI Yeast Anticancer Drug Screen. Data for the mgt1 strain (AID 153); settings: S. cerevisiae mgt1 mutant growth inhibition, stronger effect = higher value
Method in brief: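 Growth inhibition relative to vehicle controls was scored for the mgt1 yeast strain after compound exposure.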

[5] = NCI Yeast Anticancer Drug Screen. Data for the rad50 strain (AID 155);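 also: 0% = growth of vehicle-only cultures of the same strain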; settings: S. cerevisiae rad50 strain growth inhibition, stronger effect = higher value
Method in brief: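 Relative growth inhibition (compound vs vehicle) was measured in yeast with a defined repair-gene alteration.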

[6] = NCI Yeast Anticancer Drug Screen. Data for the mec2-1 strain (AID 157); settings: S. cerevisiae mec2-1 strain, stronger effect = higher value
Method in brief: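 Growth inhibition is read against vehicle-treated controls after compound exposure of the mec2-1 yeast strain, which is defective in DNA damage repair or cell cycle control.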

[7] = NCI Yeast Anticancer Drug Screen. Data for the rad14 strain (AID 159);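 also: 0% = growth of vehicle-treated control cultures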; settings: S. cerevisiae rad14 strain growth inhibition, stronger effect = higher value
Method in brief: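 Screen for anticancer potential: a yeast strain altered in DNA damage repair is grown with compound, and reduced growth is quantified against vehicle controls.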

[8] = NCI Yeast Anticancer Drug Screen. Data for the sgs1 mgt1 strain (AID 161);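 also: 0% = growth of cultures given vehicle only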; settings: S. cerevisiae sgs1 mgt1 strain, stronger effect = higher value
Method in brief: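 Compounds are added to genetically altered yeast, and growth is compared with cultures given vehicle alone to give percent inhibition.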

[9] = NCI Yeast Anticancer Drug Screen. Data for the CLN2oe strain (AID 163);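 also: 0% = growth of vehicle-only control cultures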; settings: S. cerevisiae CLN2oe strain, stronger effect = higher value
Method in brief: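 Compound-treated yeast; growth vs vehicle ctrl = % inhibition. Genetically altered strain (cell-cycle control).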

[10] = NCI Yeast Anticancer Drug Screen. Data for the cln2 rad14 strain (AID 165);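 also: 0% = growth equal to vehicle treated cultures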; settings: S. cerevisiae cln2 rad14 strain, stronger effect = higher value
Method in brief: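 Growth inhibition, relative to vehicle-treated controls, is the read-out. The test organism is a yeast strain with defined genetic alterations, cln2 rad14.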

[11] = NCI Yeast Anticancer Drug Screen. Data for the bub3 strain (AID 167); settings: S. cerevisiae bub3 mutant strain, stronger effect = higher value
Method in brief: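 Screening used yeast with an engineered genetic alteration affecting cell cycle control. Compound-exposed cultures were compared with vehicle cultures, and reduced growth was taken as inhibition.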

[12] = NCI Yeast Anticancer Drug Screen. Data for the wt2 strain (AID 169);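 also: 0% = growth of vehicle-treated yeast cultures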; settings: S. cerevisiae wt2 strain growth inhibition, stronger effect = higher value
Method in brief: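 Compound exposure of yeast; growth compared with vehicle controls; inhibition reported.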

[13] = NCI Yeast Anticancer Drug Screen. Data for the mlh1 strain (AID 171);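 also: 0% = growth of vehicle-treated control cultures of the same strain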; settings: S. cerevisiae mlh1 strain growth inhibition, stronger effect = higher value
Method in brief: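 Compounds are applied to a genetically altered yeast strain, and its growth is compared with that of vehicle-treated cultures to give percent inhibition.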

[14] = NCI Yeast Anticancer Drug Screen. Data for the sgs1 strain (AID 173);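 also: 0% = growth of vehicle-only control cultures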; settings: S. cerevisiae sgs1 mutant, stronger effect = higher value
Method in brief: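 Compounds applied to genetically altered yeast; growth compared with vehicle-treated cultures to give % inhibition.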

[15] = NCI Yeast Anticancer Drug Screen. Data for the mlh1 rad18 strain (AID 175); settings: S. cerevisiae mlh1 rad18 strain growth inhibition, stronger effect = higher value
Method in brief: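 Cells of a genetically altered yeast strain, deficient in DNA damage repair, were treated with compound. Their growth was then compared with that of vehicle-treated cultures to give inhibition.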

[16] = NCI Yeast Anticancer Drug Screen. Data for the rad18 strain (AID 177); settings: S. cerevisiae rad18 mutant growth inhibition, stronger effect = higher value
Method in brief: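 Compounds are applied to a repair-deficient yeast strain, and growth is compared with that of vehicle-treated cultures to give percent inhibition.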

[17] = at 5.0 µM (retest, dose inferred, filed as 0.5)
[18] = at 50.0 µM (retest, dose inferred, filed as 5.0)

CS(=O)(=O)SCc1ccc([N+](=O)[O-])cc1
growth inhibition ([1]; at 1.2 µM): 7%
growth inhibition ([1]; at 3.7 µM): 30%
growth inhibition ([1]; at 11.0 µM): 90% (active)
growth inhibition ([1]; at 33.0 µM): 99% (active)
growth inhibition ([1]; at 100.0 µM): 97% (active)
growth inhibition ([2]; at 1.2 µM): -5%
growth inhibition ([2]; at 3.7 µM): 1%
growth inhibition ([2]; at 11.0 µM): 38%
growth inhibition ([2]; at 33.0 µM): 99% (active)
growth inhibition ([2]; at 100.0 µM): 98% (active)
growth inhibition ([3]; at 1.2 µM): 8%
growth inhibition ([3]; at 3.7 µM): 57%
growth inhibition ([3]; at 11.0 µM): 97% (active)
growth inhibition ([3]; at 33.0 µM): 99% (active)
growth inhibition ([3]; at 100.0 µM): 97% (active)
growth inhibition ([4]; at 1.2 µM): -2%
growth inhibition ([4]; at 3.7 µM): -4%
growth inhibition ([4]; at 11.0 µM): 61%
growth inhibition ([4]; at 33.0 µM): 99% (active)
growth inhibition ([4]; at 100.0 µM): 98% (active)
growth inhibition ([5]; at 1.2 µM): 1%
growth inhibition ([5]; at 3.7 µM): 41%
growth inhibition [5, 17]: 20%
growth inhibition ([5]; at 11.0 µM): 97% (active)
growth inhibition ([5]; at 33.0 µM): 99% (active)
growth inhibition [5, 18]: 93% (active)
growth inhibition ([5]; at 50.0 µM): 97.9% (active)
growth inhibition ([5]; at 100.0 µM): 97% (active)
growth inhibition ([6]; at 1.2 µM): 3%
growth inhibition ([6]; at 3.7 µM): 4%
growth inhibition [6, 17]: -25%
growth inhibition ([6]; at 11.0 µM): 85% (active)
growth inhibition ([6]; at 33.0 µM): 99% (active)
growth inhibition [6, 18]: 96% (active)
growth inhibition ([6]; at 50.0 µM): 98% (active)
growth inhibition ([6]; at 100.0 µM): 97% (active)
growth inhibition ([7]; at 1.2 µM): 5%
growth inhibition ([7]; at 3.7 µM): 18%
growth inhibition ([7]; at 11.0 µM): 69%
growth inhibition ([7]; at 33.0 µM): 99% (active)
growth inhibition ([7]; at 100.0 µM): 97% (active)
growth inhibition [8, 17]: -11%
growth inhibition [8, 18]: 95% (active)
growth inhibition ([8]; at 50.0 µM): 98.1% (active)
growth inhibition ([9]; at 1.2 µM): -2%
growth inhibition ([9]; at 3.7 µM): 7%
growth inhibition ([9]; at 11.0 µM): 57%
growth inhibition ([9]; at 33.0 µM): 98% (active)
growth inhibition ([9]; at 100.0 µM): 97% (active)
growth inhibition [10, 17]: -35%
growth inhibition [10, 18]: 94% (active)
growth inhibition ([10]; at 50.0 µM): 96.5% (active)
growth inhibition ([11]; at 1.2 µM): 6%
growth inhibition ([11]; at 3.7 µM): 40%
growth inhibition [11, 17]: 51%
growth inhibition ([11]; at 11.0 µM): 97% (active)
growth inhibition ([11]; at 33.0 µM): 99% (active)
growth inhibition [11, 18]: 94% (active)
growth inhibition ([11]; at 50.0 µM): 98.8% (active)
growth inhibition ([11]; at 100.0 µM): 96% (active)
growth inhibition ([12]; at 1.2 µM): -1%
growth inhibition ([12]; at 3.7 µM): -3%
growth inhibition ([12]; at 11.0 µM): 69%
growth inhibition ([12]; at 33.0 µM): 99% (active)
growth inhibition ([12]; at 100.0 µM): 97% (active)
growth inhibition ([13]; at 1.2 µM): 6%
growth inhibition ([13]; at 3.7 µM): 14%
growth inhibition ([13]; at 11.0 µM): 70% (active)
growth inhibition ([13]; at 33.0 µM): 99% (active)
growth inhibition ([13]; at 100.0 µM): 97% (active)
growth inhibition ([14]; at 1.2 µM): -3%
growth inhibition ([14]; at 3.7 µM): 39%
growth inhibition ([14]; at 11.0 µM): 97% (active)
growth inhibition ([14]; at 33.0 µM): 99% (active)
growth inhibition ([14]; at 100.0 µM): 97% (active)
growth inhibition [15, 17]: -31%
growth inhibition [15, 18]: 93% (active)
growth inhibition ([15]; at 50.0 µM): 98% (active)
growth inhibition ([16]; at 1.2 µM): 7%
growth inhibition ([16]; at 3.7 µM): 29%
growth inhibition ([16]; at 11.0 µM): 90% (active)
growth inhibition ([16]; at 33.0 µM): 99% (active)
growth inhibition ([16]; at 100.0 µM): 97% (active)

c1ccc2cc(NCNc3ccc4ccccc4c3)ccc2c1
growth inhibition ([1]; at 1.2 µM): -3%
growth inhibition ([1]; at 3.7 µM): -6%
growth inhibition ([1]; at 11.0 µM): -9%
growth inhibition ([1]; at 33.0 µM): 1%
growth inhibition ([1]; at 100.0 µM): 24%
growth inhibition ([2]; at 1.2 µM): 2%
growth inhibition ([2]; at 3.7 µM): 3%
growth inhibition ([2]; at 11.0 µM): 6%
growth inhibition ([2]; at 33.0 µM): 11%
growth inhibition ([2]; at 100.0 µM): 16%
growth inhibition ([3]; at 1.2 µM): 0%
growth inhibition ([3]; at 3.7 µM): 6%
growth inhibition ([3]; at 11.0 µM): 11%
growth inhibition ([3]; at 33.0 µM): 26%
growth inhibition ([3]; at 100.0 µM): 42%
growth inhibition ([4]; at 1.2 µM): 1%
growth inhibition ([4]; at 3.7 µM): 0%
growth inhibition ([4]; at 11.0 µM): 3%
growth inhibition ([4]; at 33.0 µM): 8%
growth inhibition ([4]; at 100.0 µM): 12%
growth inhibition ([5]; at 1.2 µM): 1%
growth inhibition ([5]; at 3.7 µM): -5%
growth inhibition [5, 17]: -9%
growth inhibition ([5]; at 11.0 µM): 5%
growth inhibition ([5]; at 33.0 µM): 0%
growth inhibition [5, 18]: 75% (active)
growth inhibition ([5]; at 50.0 µM): 95.8% (active)
growth inhibition ([5]; at 100.0 µM): 22%
growth inhibition ([6]; at 1.2 µM): 0%
growth inhibition ([6]; at 3.7 µM): 1%
